Results from article PMC4336329 (PLoS ONE, 2015).
Hit rate of the full screen: of about 310,000 compounds, about 14,000 (4.5%) showed an effect of 50% or more. Effects have a minus sign here. Shown is part of a subset that was picked to be rich in strong results.

target: human ether-à-go-go-related gene (hERG) potassium channel (human, UniProt Q12809); test: primary screen, population patch clamp on CHO cells stably expressing hERG; higher = less effect of the substance
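Further: peak tail current of the secondary pulse compared with the same well before compound.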

Chain of human ether-à-go-go-related gene (hERG) potassium channel (Q12809 whole entry, looked up): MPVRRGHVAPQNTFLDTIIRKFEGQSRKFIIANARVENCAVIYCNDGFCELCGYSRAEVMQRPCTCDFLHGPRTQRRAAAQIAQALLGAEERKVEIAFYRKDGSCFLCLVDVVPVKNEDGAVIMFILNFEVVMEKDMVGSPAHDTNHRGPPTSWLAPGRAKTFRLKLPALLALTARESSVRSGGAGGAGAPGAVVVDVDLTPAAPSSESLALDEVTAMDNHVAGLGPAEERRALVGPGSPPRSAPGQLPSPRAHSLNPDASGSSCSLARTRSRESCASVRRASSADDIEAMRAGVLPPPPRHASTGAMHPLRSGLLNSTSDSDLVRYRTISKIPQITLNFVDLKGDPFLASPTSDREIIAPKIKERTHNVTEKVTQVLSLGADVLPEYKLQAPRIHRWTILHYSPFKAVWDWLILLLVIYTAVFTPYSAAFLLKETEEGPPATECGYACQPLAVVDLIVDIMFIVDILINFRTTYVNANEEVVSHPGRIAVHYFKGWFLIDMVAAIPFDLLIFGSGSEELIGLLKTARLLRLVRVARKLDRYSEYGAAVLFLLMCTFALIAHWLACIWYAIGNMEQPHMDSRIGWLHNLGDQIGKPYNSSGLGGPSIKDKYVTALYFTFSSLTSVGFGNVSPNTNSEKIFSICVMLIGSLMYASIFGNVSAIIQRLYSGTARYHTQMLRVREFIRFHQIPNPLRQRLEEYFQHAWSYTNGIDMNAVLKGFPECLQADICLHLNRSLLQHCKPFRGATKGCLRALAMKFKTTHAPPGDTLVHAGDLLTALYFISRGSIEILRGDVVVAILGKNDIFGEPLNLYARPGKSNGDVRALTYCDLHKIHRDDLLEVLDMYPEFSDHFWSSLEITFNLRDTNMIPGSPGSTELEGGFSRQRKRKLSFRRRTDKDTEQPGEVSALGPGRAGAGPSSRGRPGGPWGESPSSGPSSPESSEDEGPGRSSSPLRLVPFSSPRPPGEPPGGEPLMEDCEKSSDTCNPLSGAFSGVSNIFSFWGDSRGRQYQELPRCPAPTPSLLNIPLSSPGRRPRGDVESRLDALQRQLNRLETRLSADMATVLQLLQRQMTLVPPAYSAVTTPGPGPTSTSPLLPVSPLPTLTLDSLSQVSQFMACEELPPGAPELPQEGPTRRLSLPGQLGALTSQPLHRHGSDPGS

Structure (SMILES) | hERG current change (%, negative = inhibition) at 10uM
CC(=O)NC12CC3CC(C)(C1)CC(NC(C)=O)(C3)C2 | -11.4%
CCc1ccc(NC(=O)c2cc(C(C)C)on2)cc1 | -27.3%
CCc1ccc(NC(=O)NCCN2CCc3ccccc3C2)cc1 | -54.7%
O=C(N/N=C/c1cccnc1)c1cc2ccccc2cc1O | 5.26%
C/C(CC(=O)Nc1ccccc1Cl)=N\NC(=O)C(=O)NCCO | 6.65%
Cc1cccc(CCN2C(N(C)C)=NC[C@@H]2C)c1 | -7.74%
COc1cccc(NC(=O)CN(C)C(=O)c2oc3c(ccc4ccccc43)c2C)c1 | -0.74%
CCCN(CCC)C(=S)Nc1cc(C(=O)OC)ccc1C(=O)OC | -38.2%
C[C@H](NC(=O)N1CCn2c1nc1ccccc12)C(=O)NCc1ccccc1 | -13.6%
CCOc1ccc(S(=O)(=O)Nc2ccc(C(=O)NCCCN3CCCC3=O)cc2)cc1 | 0.2%
COc1ccc(S(=O)(=O)N2CCCCCC2)cc1C(=O)N1CCN(c2ccccc2C)CC1 | -48%
Cc1sc2ncnc(NCC3COc4ccccc4O3)c2c1C (stereo not shown) | -13.6%
COc1ccc(CN(C)C(=O)c2ccc3c(=O)n4c(nc3c2)CCC4)cc1 | 13.7%
COc1ccc(S(=O)(=O)N2CCN(c3ccc4nnc(-c5ccc(F)cc5)n4n3)CC2)cc1 | -19.4%
CC(C)OC(=O)C(C#N)c1nc2ccccc2nc1N1CCN(Cc2ccccc2)CC1 (stereo not shown) | -18.6%
COc1ccc(NC(=O)Cn2c(=O)c(C)nc3ccccc32)cc1Cl | -2.07%
CCN(C(=O)c1nn(-c2ccc(OC)cc2)c(=O)c2c1c1ccccc1n2C)c1ccc(OC)cc1 | 18.3%
Cl.c1ccc(Nc2nc(N3CCOCC3)c3ccccc3n2)cc1 | -14.2%
CCOc1ccccc1OCC(=O)Nc1c(C)n(C)n(-c2ccccc2)c1=O | -6.05%
C=CC[N+]1(CC#Cc2ccccc2)CCCC1.[Br-] | 18.4%
Cc1ccc(C)c(S(=O)(=O)N2CCN(C(=O)Nc3ccccc3)CC2)c1 | -26.1%
Cc1cc(Cl)ccc1OCC(=O)N/N=C/c1ccncc1 | -14.9%
CCOC(=O)C1(CCc2ccccc2)CCN(Cc2ccc(C(=O)OC)cc2)CC1 | -91.8%
COc1ccc(-n2c(SCC(=O)Nc3ccccc3)nc3c(c2=O)SCC3)cc1 | -18.7%
c1cnc2ccc(C(c3nnnn3C3CCCC3)N3CCN4CCCC4C3)cc2c1 (stereo not shown) | -45.2%
CCN(CC(=O)Nc1cccc(S(=O)(=O)N2CCOCC2)c1)Cc1ccccc1 | -4.27%
Cc1cc(-c2ccccc2)cc(-c2ccccc2)[n+]1C.[Cl-] | -13.6%
Cn1c(C(=O)NCCN2CCOCC2)cc2c(=O)n3ccccc3nc21 | 10%

Structure (SMILES) | hERG current change (%, negative = inhibition) at 10uM
O=C(CN(Cc1ccccc1Cl)C(=O)c1csnn1)NC1CCCC1 | -13.6%
Cc1cc(NC(=S)N(CCN2CCCCC2)Cc2ccco2)ccc1Cl | -55.3%
C/C(=N\N1CCCCC1c1cccnc1)c1c(O)n(C2CCCCC2)c(=S)[nH]c1=O (stereo not shown) | 0.0734%
Cc1nnc2ccc(N3CCN(C(=O)c4ccccc4)CC3)nn12 | -0.844%
COC(=O)C1=C(c2cccc(C#N)c2)C[C@@H]2CC[C@H]1N2C(=O)N1CCOCC1 | 6.41%
Cc1cc(C)n(-c2ccc(C(=O)N3CCC(CO)(Cc4ccccc4)CC3)cc2)n1 | 9.21%
Cc1c(NC(=O)COC(=O)/C=C/c2ccc(Cl)cc2)c(=O)n(-c2ccccc2)n1C | 28.5%
O=C(NCc1ccc(Cl)cc1)C(=O)NCC1OCCN1S(=O)(=O)c1ccc2c(c1)OCCO2 (stereo not shown) | -7.02%
COc1cccc(-c2nc(C#N)c(N3CCN(C(=O)c4ccco4)CC3)o2)c1 | -35.1%
Cc1ccc(NC(=O)c2cc(-c3ccccc3)n[nH]2)cc1 | 18.3%
Clc1cccc(CSc2nnc(-c3cccnc3)n2Cc2ccco2)c1 | -74.3%
CC1CN(Cc2cn(C)nc2-c2ccc(Oc3ccccc3)cc2)CCN1C (stereo not shown) | -57.2%
Cc1ccc(C)c(SCC(=O)N(C)CC(=O)Nc2ccc(N3CCOCC3)cc2)c1 | -5.12%
COc1ccc(CNC(=O)[C@H](C)NC(=O)N2CCn3c2nc2ccccc23)cc1 | -57.7%
Cc1ccsc1C(=O)C1CCCN(Cc2cccc(-n3cccn3)c2)C1 (stereo not shown) | -65.4%
CCCCCCCCCCOC(=O)Cn1c(COc2cccc(OC)c2)[n+](C)c2ccccc21.[Cl-] | -76.7%
Cc1ccc(C(=O)CSc2nnc(-c3cccnc3)n2N)cc1 | -15.2%
COCCNC(=O)COc1ccccc1Cl | 1.56%
CC1CCCCC1NC(=O)COC(=O)/C=C/c1ccco1 (stereo not shown) | -1.9%
COc1ccc(Nc2nnc(Cc3ccncc3)c3ccccc23)c(OC)c1 | -72.7%
COC(=O)C(C#N)c1nc2ccccc2nc1N1CCCC1 (stereo not shown) | -0.357%
O=C(Nc1ccccc1)N1CCc2ccccc21 | -21.2%
COc1ccc(CNC(=O)CCCn2ccc3cc(S(=O)(=O)N4CCCC4)ccc32)cc1 | -52%
CCC(=O)c1ccc(OCC(O)Cn2nc(C)c(C(C)=O)c2C)cc1 (stereo not shown) | -36.7%
O=C1NC(=Nc2ccccc2Cl)S/C1=C\c1cccc([N+](=O)[O-])c1 | -0.316%
O=C(NCCCN1CCOCC1)c1ccc(CS(=O)(=O)c2c(Cl)cccc2Cl)o1 | 2.35%
Cc1ccnc2nc(C(=O)OCC(=O)Nc3ccc4c(c3)OC(F)(F)O4)nn12 | -49.1%
